Screening results as filed in PubChem.
HT1080NT lethal – qHTS for induction of synthetic lethality in tumor cells producing 2HG: qHTS for the HT-1080-NT fibrosarcoma cell line; HT-1080-NT fibrosarcoma viability, CellTiter-Glo ATP luminescence, 48 h; Potency, µM (highest dose often 46.1 µM), for inactives: at the top dose activity, negative = less viability, actives largely listed as cytotoxic; AID 686970, 2013; 360,000 compounds, 1.6% hits;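 note: NT is the 2HG producing partner of a matched IDH1 knockdown line; 0% = DMSO-treated cells and -100% = media-only wells without cells; nearly all actives have a fitted effect of over 55% in size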
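HT-1080-NT fibrosarcoma cells (2HG-overproducing), 750 cells/well in RPMI with 5% FBS, dosed after 2 h and incubated 48 h at 37C. CellTiter-Glo luminescence normalized to DMSO and no-cell wells; concentration-response curves fitted and classed.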
KB-3-1 cytotox – qHTS assay for MDR1-selective chemotherapeutics: Primary screen using the parental adenocarcinoma cell KB-3-1. AID 1347075, 2019. Potency, µM (doses to about 46.1 µM), usual class: cytotoxic. 400,000 compounds, 1.4% hits. KB-3-1 viability, CellTiter-Glo ATP luminescence, 72 h; note: % is set by controls: 0 for no effect and ±100 for the full control effect; nearly all actives have a fitted effect of over 60% in size
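72 h, 37 °C compound treatment of KB-3-1 parental cells; CellTiter-Glo added, 10 min, luminescence read. Data corrected against DMSO-only plates and normalized before curve fitting.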
KB-V1 MDR tox – qHTS assay for MDR1-selective chemotherapeutics: Primary screen using the drug-selected MDR subline cells KB-V1. 400,000 compounds, 3.4% hits. AID 1347076, 2019. KB-V1 MDR cells viability, CellTiter-Glo, 72 h. Potency, µM (series often up to 46.1 µM), most hits filed as cytotoxic; note: % is set by controls: 0 for no effect and ±100 for the full control effect; nearly all actives have a fitted effect of over 60% in size
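Luminescent ATP read-out (CellTiter-Glo, 10 min) measures survival of drug-selected KB-V1 MDR cells after 72 h, 37 degrees C compound exposure. Medium: phenol-red-free DMEM, 10% FBS. Values from fitted concentration-response curves.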
HT1080 IDH1KD tx – qHTS for induction of synthetic lethality in tumor cells producing 2HG: qHTS for the HT-1080-IDH1KD cell line; HT-1080 IDH1 knockdown viability, ATP luminescence, 48 h; Potency, µM (top dose mostly 46.1 µM), for the others: at the top dose activity, negative = toxicity, usual class: cytotoxic; 360,000 compounds, 2% hits; AID 686971, 2013;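 note: 0% = DMSO wells and -100% = cell-free medium wells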
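Viability of IDH1-knockdown HT-1080 fibrosarcoma cells was assessed by CellTiter-Glo after 48 h at 37 °C with titrated compound; concentration-effect curves were classified by fit quality and response size.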
ATXN2 expr inh – Primary qHTS for Inhibitors of ATXN expression; HEK-293 ATXN2-luciferase reporter, luminescence, 24 h; Potency, µM (doses to about 57 µM), for inactives: top-dose activity change, negative = inhibition, usual class: inhibitors; 360,000 compounds, 0.72% hits; AID 1745845, 2022; note: % is set by controls: 0 for no effect and ±100 for the full control effect; nearly all actives have a fitted effect of over 55% in size
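ATXN2-luciferase reporter cells (luciferase flanked by upstream and downstream ATXN2 gene portions) were treated 24 h at 37 °C with compounds at up to 57 uM. SteadyGlo luminescence gave expression; GF-AFC fluorescence gave viability.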
S2 tox – Viability Counterscreen for Primary qHTS for Inhibitors of ATXN expression; S2 cells (HEK-293 line with an ATXN2-luciferase reporter) viability, CellTiter-Fluor protease fluorescence, 24 h; Potency, µM (highest dose often 56.7 µM), actives largely listed as cytotoxic; 400,000 compounds, 0.49% hits; note: nearly all actives have a fitted effect of over 40% in size
Starred values were filed as active, the others as inactive; i = inactive; ? = inconclusive; nt = not tested or not shown; [ ] = dose if it differs, or a comment. Compounds with a hit are over-represented: about 6.2% of the library has one in this group of screens. Calls come from the whole dose curve; as a rule, active = well fitted curve in the direction sought with a large enough effect; inconclusive = small, poorly fitted or top-dose-only effect, or another doubt; inactive = no such curve, though single readings can be large; an effect the other way counts as inactive or inconclusive. Potency is the fitted concentration of half-maximal effect.

SMILES	HT1080NT lethal	KB-3-1 cytotox	KB-V1 MDR tox	HT1080 IDH1KD tx	ATXN2 expr inh	S2 tox
O=C(CCc1ccccc1)NCc1ccc2c(c1)CCN2C(=O)c1ccc(Cl)cc1	nt	i	i	nt	nt	nt
CC(=O)Nc1nonc1-c1nnc(SCc2ccc(Cl)cc2)n1C	nt	i	i	nt	-32%	i
CCCCn1c2c(c(=N)c3ccccc31)CCC2	?	?	i	-15%	-7%	i
CCC(CC)C(=O)N(C)c1c(C)nc2c(OCc3ccccc3C(=O)OC)cccn12	-14%	i	i	-8%	-16%	i
O=C(NCCc1csc(-c2cccnc2)n1)c1ccc(F)c(F)c1	nt	i	13µM*	nt	-18%	i
COc1ccccc1CNc1nc(-c2ccco2)nn1S(=O)(=O)c1ccc(Cl)cc1	nt	i	i	nt	4%	i
CCOC(=O)[C@]12CCC=C1N(Cc1ccc(Cl)cc1Cl)C(=O)[C@H](CC(=O)NCc1ccc(OC)c(OC)c1)C2	?	7.3µM*	5.2µM*	-29%	?	?
CC1=CC(C)(C)Nc2ccc(C)cc21	4%	i	i	-2%	-1%	i
COCCCNC(=S)NNC(=O)c1ccc(C(C)(C)C)cc1	-11%	i	?	-1%	nt	i
COc1ccccc1NS(=O)(=O)c1ccc(NN=C2CCCCC2)c([N+](=O)[O-])c1	-11%	i	16µM*	-3%	-11%	i
O=C1C2CC=CCC2C(=O)N1c1ccc(OCC(O)Cn2nnc3ccccc32)cc1 (configuration not stated)	1%	?	15µM*	-1%	-6%	i
CC(=O)c1ccc(N2CCN(C(=S)Nc3cccc(Cl)c3)CC2)cc1	4%	i	23µM*	14%	-8%	i
Fc1cccc(/C=N/Nc2nncc3ccccc23)c1	-23%	i	i	-1%	nt	?
COc1ccc(NC(=O)C2=C(C)Nc3ncnn3C2c2ccc(O)cc2)cc1 (configuration not stated)	nt	i	?	nt	17%	i
CCCN1CCC(=O)N(CCSc2ccc(OC)cc2)CC1	?	?	i	23µM*	11%	i
O=C(CCOCCOCCOCCOCCC(=O)Nc1c(I)cc(I)c(C(=O)O)c1I)Nc1c(I)cc(I)c(C(=O)O)c1I	nt	nt	nt	nt	6%	i
COc1cc2c(c(OC)c1OC)-c1ccc(OC)c(=O)cc1[C@@H](N(C)CC#CCO)CC2	0.0073µM*	0.052µM*	?	0.16µM*	-11%	?
CCc1ccc(NCc2cc3cc4c(cc3n(CC(=O)Nc3ccc(Cl)cc3)c2=O)OCO4)cc1	nt	?	i	nt	5%	i
CCCC(=O)NC(=S)Nc1cccc(Cl)c1N1CCCCC1	5µM*	?	18µM*	10µM*	?	?
NC(N)=Nc1nc(CSCCC(N)=NS(N)(=O)=O)cs1	nt	nt	nt	nt	8%	nt
Cc1nc2ccc(C(=O)N(C)Cc3ccccc3)cn2c1N(C)C(=O)CCc1ccccc1	1%	i	i	28%	-2%	i
O=C(/C=C/c1ccc2c(c1)OCO2)NCCSCc1ccc(Cl)cc1	-13%	18µM*	i	-18%	-30%	i
CC1CC(C)C[N+](=C2C=C(N3CCCC3)CC(C)(C)C2)C1 (configuration not stated)	9.2µM*	5.8µM*	i	?	?	?
O=NN(CCc1ccncc1)c1ccc(OCc2ccccc2)cc1	-19%	i	3.3µM*	-21%	-23%	i
Cc1cc(C)c(S(=O)(=O)c2ccccc2C)c(Oc2ccccc2)n1	2%	?	21µM*	-2%	-7%	?
SMILES	HT1080NT lethal	KB-3-1 cytotox	KB-V1 MDR tox	HT1080 IDH1KD tx	ATXN2 expr inh	S2 tox
CCOC(=O)C1=C[C@@H](C(C)(C)C)N(S(=O)(=O)c2ccc(C)cc2)[C@H]1c1ccc(C)cc1	?	i	i	13µM*	-6%	i
COc1ccc(-n2c(C)c3c(OC)cccc(=O)c3c2C)cc1	13%	i	18µM*	15%	28%	i
CCc1nc(-c2cc(S(=O)(=O)N3CCN(c4ccccc4)CC3)ccc2OC)no1	nt	i	i	nt	-5%	i
CCOCCCNC(=O)c1cc(-c2ccc(Br)s2)nc2ccccc12	-9%	?	i	-8%	-20%	i
COc1ccc(C2C(C#N)=C(N)Oc3cc4c(cc32)OCO4)cc1 (configuration not stated)	-21%	i	i	-23%	-26%	i
CCS(=O)(=O)N1CCCC(c2nc(-c3cccc(OC)c3)no2)C1 (configuration not stated)	4%	i	i	2%	16%	i
CCNC(=O)[C@@H]1CCCN1C(=O)[C@H](CCCN=C(N)N)NC(=O)[C@H](CC(C)C)NC(=O)CNC(=O)[C@H](Cc1ccc(O)cc1)NC(=O)[C@H](CO)NC(=O)[C@H](Cc1c[nH]c2ccccc12)NC(=O)[C@H](Cc1cnc[nH]1)NC(=O)[C@@H]1CCC(=O)N1	nt	nt	nt	nt	11%	i
Cc1sc(NC(=O)/C=C/C(=O)O)c(C(N)=O)c1-c1ccc(C(C)(C)C)cc1	?	i	i	21µM*	-16%	i
CC(C)Oc1ccc(CN=C(N)N=C(N)N)cc1Cl	?	?	i	?	-2%[11.3 µM]	i
CC(C)OC(=O)Nc1ccc2c(c1)N(C(=O)N1CCN(C)CC1)c1ccccc1CC2	23µM*	?	?	23µM*	-15%	i
O=C1C=C(N2CCN(c3ccccn3)CC2)C(=O)c2c(O)ccc(O)c21	-6%	?	15µM*	-27%	?	?
CCOC(=O)c1sc2ccccc2c1S(=O)(=O)Nc1cccc(C(F)(F)F)c1	nt	i	i	nt	0%	i
O=C(CN(C1CC1)S(=O)(=O)c1ccc(S(=O)(=O)N2CCCCCC2)cc1)Nc1ccccc1	?	i	i	?	?	i
CCCCNc1nc(NCc2ccccc2)nc2ccccc12	?	?	?	16µM*	22µM*	32µM*
CCOc1cccc(CN2CCC(n3cc(C(=O)N4CCCCC4)nn3)CC2)c1O	nt	nt	nt	nt	nt	i
COc1ccccc1CNC(=O)CCc1c(C)c2cc3c(C)coc3cc2oc1=O	nt	i	i	nt	-5%	i
